# About 83,000 compounds went through this panel and 20% of them were active in at least one assay; those are over-represented in the sample as a whole.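 The endpoint reported here, percent growth, reads 100 for growth as untreated, 0 for no net growth and -100 for all cells dead.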 A number with no mark means an inactive call. Active and inactive are the calls of the source. Rule for the calls: active = growth percent below 10; inactive = the rest.
# Assays:
# Experiment in all cases: NCI-60 one-dose screen, 48 h (100 = growth as untreated, 0 = no growth, -100 = all killed)
# SR leukemia = conditions: 10 µM unless noted
# RPMI-8226 leukemia = system: RPMI-8226 leukemia
# OVCAR-8 ovarian = system: OVCAR-8 ovarian
# OVCAR-5 ovarian = system: OVCAR-5 ovarian
# OVCAR-4 ovarian = system: OVCAR-4 ovarian
# SK-OV-3 ovarian = system: SK-OV-3 ovarian
# IGROV1 ovarian = system: IGROV1 ovarian
# OVCAR-3 ovarian = system: OVCAR-3 ovarian
# NCI/ADR-RES ovarian = system: NCI/ADR-RES ovarian
# HS 578T breast = system: HS 578T breast
compound,measurement,setting,value
COC(=O)CSC1=C(C)C(=O)C(OC)=C(OC)C1=O,growth,SR leukemia,57%
same,growth,RPMI-8226 leukemia; 10 µM unless noted,65.6%
same,growth,OVCAR-8 ovarian; 10 µM unless noted,92.2%
same,growth,OVCAR-5 ovarian; 10 µM unless noted,110%
same,growth,OVCAR-4 ovarian; 10 µM unless noted,94.2%
same,growth,SK-OV-3 ovarian; 10 µM unless noted,100%
same,growth,IGROV1 ovarian; 10 µM unless noted,106%
same,growth,OVCAR-3 ovarian; 10 µM unless noted,91.8%
same,growth,NCI/ADR-RES ovarian; 10 µM unless noted,96.6%
Cc1cc(N=C(N)c2ccccc2)ccc1OCCCCCCCCn1ccnc1,growth,SR leukemia,0.698% (active)
same,growth,OVCAR-5 ovarian; 10 µM unless noted,1.47% (active)
same,growth,OVCAR-4 ovarian; 10 µM unless noted,37.5%
same,growth,SK-OV-3 ovarian; 10 µM unless noted,16.7%
same,growth,IGROV1 ovarian; 10 µM unless noted,6.54% (active)
CC/C(=C(/c1ccc(O)cc1)c1ccc(OCCN(C)C(=O)COCCOCCNC(=O)c2ccc3c(c2)CN([C@@H]2CCC(=O)NC2=O)C3=O)cc1)c1ccccc1,growth,RPMI-8226 leukemia; 1 µM,99.6%
same,growth,RPMI-8226 leukemia; 10 µM,78.5%
same,growth,OVCAR-8 ovarian; 1 µM,102%
same,growth,OVCAR-8 ovarian; 10 µM,61.1%
same,growth,OVCAR-5 ovarian; 1 µM,96%
same,growth,OVCAR-5 ovarian; 10 µM,86.8%
same,growth,OVCAR-4 ovarian; 1 µM,103%
same,growth,OVCAR-4 ovarian; 10 µM,93%
same,growth,SK-OV-3 ovarian; 1 µM,91.1%
same,growth,SK-OV-3 ovarian; 10 µM,92.8%
same,growth,IGROV1 ovarian; 1 µM,63.1%
same,growth,IGROV1 ovarian; 10 µM,37.6%
same,growth,OVCAR-3 ovarian; 1 µM,99.1%
same,growth,OVCAR-3 ovarian; 10 µM,95.8%
same,growth,HS 578T breast; 1 µM,70.9%
same,growth,HS 578T breast; 10 µM,53.9%
same,growth,NCI/ADR-RES ovarian; 1 µM,106%
same,growth,NCI/ADR-RES ovarian; 10 µM,102%
Cc1ccc(S(=O)(=O)N(CCn2ccnc2[N+](=O)[O-])CCn2ccnc2[N+](=O)[O-])cc1,growth,SR leukemia,94.2%
same,growth,RPMI-8226 leukemia; 10 µM unless noted,102%
same,growth,OVCAR-8 ovarian; 10 µM unless noted,101%
same,growth,OVCAR-5 ovarian; 10 µM unless noted,103%
same,growth,OVCAR-4 ovarian; 10 µM unless noted,107%
same,growth,SK-OV-3 ovarian; 10 µM unless noted,109%
same,growth,IGROV1 ovarian; 10 µM unless noted,109%
same,growth,OVCAR-3 ovarian; 10 µM unless noted,124%
same,growth,NCI/ADR-RES ovarian; 10 µM unless noted,104%
CC/C(=C(\c1ccc(O)cc1)c1ccc(OCCNC)cc1)c1ccccc1,growth,RPMI-8226 leukemia; 1 µM,100%
same,growth,RPMI-8226 leukemia; 10 µM,86.1%
same,growth,OVCAR-8 ovarian; 1 µM,104%
same,growth,OVCAR-8 ovarian; 10 µM,97.3%
same,growth,OVCAR-5 ovarian; 1 µM,97.8%
same,growth,OVCAR-5 ovarian; 10 µM,106%
same,growth,OVCAR-4 ovarian; 1 µM,111%
same,growth,OVCAR-4 ovarian; 10 µM,88.7%
same,growth,SK-OV-3 ovarian; 1 µM,84.4%
same,growth,SK-OV-3 ovarian; 10 µM,92.7%
same,growth,IGROV1 ovarian; 1 µM,101%
same,growth,IGROV1 ovarian; 10 µM,96.9%
same,growth,OVCAR-3 ovarian; 1 µM,115%
same,growth,OVCAR-3 ovarian; 10 µM,85.4%
same,growth,HS 578T breast; 1 µM,94.8%
same,growth,HS 578T breast; 10 µM,80.5%
CCCCCCCCc1cccc(CC(=O)Nc2ccc(C)cc2C(=O)O)c1,growth,SR leukemia,31.1% [25 µM]
same,growth,RPMI-8226 leukemia; 10 µM unless noted,25.4% [25 µM]
same,growth,OVCAR-8 ovarian; 10 µM unless noted,45.6% [25 µM]
same,growth,OVCAR-5 ovarian; 10 µM unless noted,75.6% [25 µM]
same,growth,OVCAR-4 ovarian; 10 µM unless noted,86.1% [25 µM]
same,growth,SK-OV-3 ovarian; 10 µM unless noted,89.2% [25 µM]
same,growth,IGROV1 ovarian; 10 µM unless noted,42.5% [25 µM]
same,growth,OVCAR-3 ovarian; 10 µM unless noted,69.4% [25 µM]
same,growth,NCI/ADR-RES ovarian; 10 µM unless noted,49.6% [25 µM]
Cc1ccc(C2CC(c3ccc(NC(=O)Nc4ccccc4)cc3)=NN2c2ccc(S(N)(=O)=O)cc2)cc1 (stereo not drawn),growth,SR leukemia,-12.7% (active)
same,growth,RPMI-8226 leukemia; 10 µM unless noted,-11.5% (active)
same,growth,OVCAR-8 ovarian; 10 µM unless noted,-46.2% (active)
same,growth,OVCAR-5 ovarian; 10 µM unless noted,-95.4% (active)
same,growth,OVCAR-4 ovarian; 10 µM unless noted,-87.6% (active)
same,growth,SK-OV-3 ovarian; 10 µM unless noted,-77.6% (active)
same,growth,IGROV1 ovarian; 10 µM unless noted,-93.5% (active)
same,growth,OVCAR-3 ovarian; 10 µM unless noted,-75.8% (active)
same,growth,NCI/ADR-RES ovarian; 10 µM unless noted,-66.9% (active)
COc1ccc([C@H]2C(C(=O)c3ccc(Cl)cc3)C3(N[C@@H]2c2ccccc2)C(=O)Nc2ccccc23)cc1 (stereo partly drawn),growth,RPMI-8226 leukemia; 10 µM unless noted,10.4%
same,growth,OVCAR-8 ovarian; 10 µM unless noted,32.7%
same,growth,OVCAR-5 ovarian; 10 µM unless noted,50.5%
same,growth,OVCAR-4 ovarian; 10 µM unless noted,31.1%
same,growth,SK-OV-3 ovarian; 10 µM unless noted,72.5%
same,growth,IGROV1 ovarian; 10 µM unless noted,35.6%
same,growth,OVCAR-3 ovarian; 10 µM unless noted,27.4%
same,growth,HS 578T breast; 10 µM unless noted,53.7%
same,growth,NCI/ADR-RES ovarian; 10 µM unless noted,12.2%
CCOc1ccccc1NC(=O)N/C(N)=N/c1nc2ccccc2s1,growth,SR leukemia,5.36% (active)
same,growth,RPMI-8226 leukemia; 10 µM unless noted,0.173% (active)
same,growth,OVCAR-8 ovarian; 10 µM unless noted,-15.2% (active)
same,growth,OVCAR-5 ovarian; 10 µM unless noted,16.9%
same,growth,OVCAR-4 ovarian; 10 µM unless noted,33.9%
same,growth,SK-OV-3 ovarian; 10 µM unless noted,9.18% (active)
same,growth,IGROV1 ovarian; 10 µM unless noted,22.7%
same,growth,OVCAR-3 ovarian; 10 µM unless noted,-10.7% (active)
same,growth,NCI/ADR-RES ovarian; 10 µM unless noted,-14.1% (active)
NC(=Nc1ccc(OCCCCCCCCn2cnnn2)cc1)c1ccccc1,growth,SR leukemia,14.6%
same,growth,RPMI-8226 leukemia; 10 µM unless noted,29.5%
same,growth,OVCAR-5 ovarian; 10 µM unless noted,23.1%
same,growth,OVCAR-4 ovarian; 10 µM unless noted,56%
same,growth,SK-OV-3 ovarian; 10 µM unless noted,35.3%
same,growth,IGROV1 ovarian; 10 µM unless noted,24.4%
COc1cc(C2CC(c3ccc(F)cc3)=Nc3c(N)nc(N)nc3N2)ccc1Oc1nc(Nc2ccc(F)cc2)nc(N(C)C)n1 (stereo not drawn),growth,SR leukemia,-21.5% (active)
same,growth,RPMI-8226 leukemia; 10 µM unless noted,15.7%
same,growth,OVCAR-8 ovarian; 10 µM unless noted,63%
same,growth,OVCAR-5 ovarian; 10 µM unless noted,100%
same,growth,OVCAR-4 ovarian; 10 µM unless noted,23.5%
same,growth,SK-OV-3 ovarian; 10 µM unless noted,86.8%
same,growth,IGROV1 ovarian; 10 µM unless noted,51.7%
same,growth,OVCAR-3 ovarian; 10 µM unless noted,71.6%
same,growth,NCI/ADR-RES ovarian; 10 µM unless noted,48.5%
O=C(c1ccc(O)cc1)C1[C@H](c2ccccc2Br)[C@@H](c2ccccc2)NC12C(=O)Nc1ccccc12 (stereo partly drawn),growth,RPMI-8226 leukemia; 10 µM unless noted,31.4%
same,growth,OVCAR-8 ovarian; 10 µM unless noted,30.2%
same,growth,OVCAR-5 ovarian; 10 µM unless noted,56.7%
same,growth,OVCAR-4 ovarian; 10 µM unless noted,48.3%
same,growth,SK-OV-3 ovarian; 10 µM unless noted,70.5%
same,growth,IGROV1 ovarian; 10 µM unless noted,26.6%
same,growth,OVCAR-3 ovarian; 10 µM unless noted,20.7%
same,growth,HS 578T breast; 10 µM unless noted,49.1%
same,growth,NCI/ADR-RES ovarian; 10 µM unless noted,53.1%
Cc1cnc2ccc(Oc3ccccc3-c3ccccc3)nn12,growth,SR leukemia,89.3%
same,growth,RPMI-8226 leukemia; 10 µM unless noted,106%
same,growth,OVCAR-8 ovarian; 10 µM unless noted,103%
same,growth,OVCAR-5 ovarian; 10 µM unless noted,111%
same,growth,OVCAR-4 ovarian; 10 µM unless noted,112%
same,growth,SK-OV-3 ovarian; 10 µM unless noted,178%
same,growth,IGROV1 ovarian; 10 µM unless noted,105%
same,growth,OVCAR-3 ovarian; 10 µM unless noted,120%
same,growth,NCI/ADR-RES ovarian; 10 µM unless noted,104%
CS(=O)(=O)Nc1cc(-c2ccc3ncnc(Nc4ccc(OCc5cccnc5)c(Cl)c4)c3c2)cnc1Cl,growth,SR leukemia,-60.1% (active)
same,growth,RPMI-8226 leukemia; 10 µM unless noted,-2.42% (active)
same,growth,OVCAR-8 ovarian; 10 µM unless noted,8.77% (active)
same,growth,OVCAR-5 ovarian; 10 µM unless noted,12.1%
same,growth,OVCAR-4 ovarian; 10 µM unless noted,28.9%
same,growth,SK-OV-3 ovarian; 10 µM unless noted,-14.9% (active)
same,growth,IGROV1 ovarian; 10 µM unless noted,-56.8% (active)
same,growth,OVCAR-3 ovarian; 10 µM unless noted,-40.7% (active)
same,growth,NCI/ADR-RES ovarian; 10 µM unless noted,70.5%
CC1=C(C(=O)OC(C)C)C(c2ccc(O)cc2)NC(=O)N1 (stereo not drawn),growth,RPMI-8226 leukemia; 10 µM unless noted,98.9%
same,growth,OVCAR-8 ovarian; 10 µM unless noted,108%
same,growth,OVCAR-5 ovarian; 10 µM unless noted,105%
same,growth,OVCAR-4 ovarian; 10 µM unless noted,100%
same,growth,SK-OV-3 ovarian; 10 µM unless noted,106%
same,growth,IGROV1 ovarian; 10 µM unless noted,109%
same,growth,OVCAR-3 ovarian; 10 µM unless noted,108%
same,growth,HS 578T breast; 10 µM unless noted,99.8%
same,growth,NCI/ADR-RES ovarian; 10 µM unless noted,99.8%
Cn1cc(-c2cc(N)n3nc(-c4c[nH]c5ccccc45)cc3n2)c2cc(Br)ccc21,growth,SR leukemia,13.6%
same,growth,RPMI-8226 leukemia; 10 µM unless noted,-9.12% (active)
same,growth,OVCAR-8 ovarian; 10 µM unless noted,-63.7% (active)
same,growth,OVCAR-5 ovarian; 10 µM unless noted,-57.1% (active)
same,growth,OVCAR-4 ovarian; 10 µM unless noted,-40.6% (active)
same,growth,SK-OV-3 ovarian; 10 µM unless noted,-60% (active)
same,growth,IGROV1 ovarian; 10 µM unless noted,-70.6% (active)
same,growth,OVCAR-3 ovarian; 10 µM unless noted,-48% (active)
same,growth,NCI/ADR-RES ovarian; 10 µM unless noted,-18.4% (active)
